# Measurements as given in PubChem BioAssay (NCATS).
# Inconclusive results are not listed. A structure can be active in one record and inactive in another. A number with no mark means an inactive call. Calls of active or inactive are those of the source. Calls follow the shape of the dose curve; as a rule, active = well fitted inhibition curve with a large enough effect; inconclusive = small, poorly fitted or top-dose-only effect; inactive = flat fitted curve, though single readings scatter.
# Key:
# [1] = Drug repurposing screens with cells derived from glioblastoma tumor samples (AID 1345199); settings: GBM patient neurospheres viability, ATP luminescence, 48 h; also: nearly all actives have a fitted effect of over 40% in size
# Method in brief: (§1)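 Primary testing used CD133+ neurospheres from four GBM patients, seven concentrations, 48 h exposure and ATP-based viability; confirmation added three slower-growing patient lines.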
# [2] = tested on: astro; experiment: as above; settings: viability, ATP luminescence, 48 h; series mostly up to 45.9 µM
# Method in brief: as §1
# [3] = at 45.9 µM (top of the series), tumour line B
# [4] = at 45.9 µM (top of the series), tumour line D
# [5] = at 46 µM (top of the series), tumour line A
# [6] = at 46.1 µM (top of the series), tumour line C
# [7] = at 108 µM (top of the series), tumour line B
# [8] = at 108 µM (top of the series), tumour line D
# [9] = at 20 µM (top of the series), tumour line C
# [10] = at 21.2 µM (top of the series), tumour line B
# [11] = at 21.2 µM (top of the series), tumour line D
# [12] = at 21.3 µM (top of the series), tumour line A
# % is scaled to controls: 0 for no effect and ±100 for the full control effect; potency is read from the fitted curve at half-maximal effect.
structure (smiles),measurement,setting,value
C[C@@H](CO)NC(=O)[C@@H]1C=C2c3cccc4[nH]cc(c34)C[C@H]2N(C)C1,"activity, negative = cell killing",[1]; [3],-4.28%
same,"activity, negative = cell killing",[1]; [4],-4.71%
same,"activity, negative = cell killing",[1]; [5],-21.2%
same,"activity, negative = cell killing",[1]; [6],15.8%
same,Potency,[2],inactive
CN1[C@H]2CC[C@@H]1[C@@H](C(=O)O)[C@@H](OC(=O)c1ccccc1)C2,"activity, negative = cell killing",[1]; [3],-13.9%
same,"activity, negative = cell killing",[1]; [4],-11.4%
same,"activity, negative = cell killing",[1]; [5],-27%
same,"activity, negative = cell killing",[1]; [6],-10.2%
same,"activity, negative = cell killing","[1]; at 99.2 µM (top of the series), tumour line C",-6.57%
same,"activity, negative = cell killing","[1]; at 108 µM (top of the series), tumour line A",-26.2%
same,"activity, negative = cell killing",[1]; [7],-7.59%
same,"activity, negative = cell killing",[1]; [8],-7.94%
same,Potency,[2],inactive
CCC1C(C)=NN=C(c2ccc(OC)c(OC)c2)c2cc(OC)c(OC)cc21 (centres undefined),"activity, negative = cell killing",[1]; [3],-16.7%
same,"activity, negative = cell killing",[1]; [4],-19%
same,"activity, negative = cell killing",[1]; [6],-6.07%
CCON=O,"activity, negative = cell killing",[1]; [3],-13.3%
same,"activity, negative = cell killing",[1]; [4],8.29%
same,"activity, negative = cell killing",[1]; [6],-23.8%
same,Potency,[1]; tumour line A,0.224 µM (active)
same,Potency,[2],inactive
C[C@]12C[C@H]3S[C@H]3C[C@@H]1CC[C@@H]1[C@@H]2CC[C@]2(C)[C@@H](O)CC[C@@H]12,"activity, negative = cell killing",[1]; [9],-0.246%
same,"activity, negative = cell killing",[1]; [10],-21.3%
same,"activity, negative = cell killing",[1]; [11],-16.8%
same,Potency,[1]; tumour line A,14.1 µM (active)
same,Potency,[2],inactive
C[N+]1([O-])[C@@H]2CC[C@H]1CC(OC(=O)C(CO)c1ccccc1)C2 (some centres undefined),"activity, negative = cell killing",[1]; [9],-19.4%
same,"activity, negative = cell killing",[1]; [10],-4.66%
same,"activity, negative = cell killing",[1]; [11],-20.9%
same,"activity, negative = cell killing",[1]; [12],-44.8%
same,"activity, negative = cell killing",[1]; [3],-7.07%
same,"activity, negative = cell killing",[1]; [4],8.25%
same,"activity, negative = cell killing",[1]; [6],21.1%
same,Potency,[2],inactive
CCCC(=O)OC(C(Cl)(Cl)Cl)P(=O)(OC)OC (centres undefined),"activity, negative = cell killing",[1]; [3],-9.86%
same,"activity, negative = cell killing",[1]; [4],-6.58%
same,"activity, negative = cell killing",[1]; [5],-3.23%
same,"activity, negative = cell killing",[1]; [6],7.15%
same,Potency,[2],inactive
CNC(=O)OCC[N+](C)(C)C,"activity, negative = cell killing",[1]; [3],-5.85%
same,"activity, negative = cell killing",[1]; [4],-20%
same,"activity, negative = cell killing",[1]; [5],-22.4%
same,"activity, negative = cell killing",[1]; [6],-19.7%
same,Potency,[2],inactive
CC1(C)S[C@@H]2[C@H](N)C(=O)N2[C@H]1C(=O)O,"activity, negative = cell killing",[1]; [9],-3.46%
same,"activity, negative = cell killing",[1]; [10],-7.3%
same,"activity, negative = cell killing",[1]; [11],-20.2%
same,"activity, negative = cell killing",[1]; [12],-24.1%
same,Potency,[2],inactive
ClC1C(Cl)C(Cl)C(Cl)C(Cl)C1Cl (centres undefined),"activity, negative = cell killing",[1]; [3],-3.31%
same,"activity, negative = cell killing",[1]; [4],-6.39%
same,"activity, negative = cell killing",[1]; [5],-20.5%
same,"activity, negative = cell killing",[1]; [6],-11%
same,Potency,[2],inactive
Cn1sc(Cl)cc1=O,"activity, negative = cell killing",[1]; [3],-15.7%
same,"activity, negative = cell killing",[1]; [4],-11.3%
same,"activity, negative = cell killing",[1]; [5],-21.6%
same,"activity, negative = cell killing",[1]; [6],-21.9%
same,Potency,[2],inactive
CC(C)CCC(=O)O[C@H]1CC[C@H]2[C@@H]3CCC4=CC(=O)CC[C@]4(C)[C@H]3CC[C@]12C,"activity, negative = cell killing",[1]; [6],-19.7%
same,Potency,[1]; tumour line A,11.2 µM (active)
same,Potency,[1]; tumour line B,22.4 µM (active)
CCC(C)(S(=O)(=O)CC)S(=O)(=O)CC,"activity, negative = cell killing",[1]; [3],-9.18%
same,"activity, negative = cell killing",[1]; [4],-21.6%
same,"activity, negative = cell killing",[1]; [5],-5.61%
same,"activity, negative = cell killing",[1]; [6],-8.4%
same,Potency,[2],inactive
Oc1cccc[c]1[Hg][Cl],"activity, negative = cell killing",[1]; [6],-98.2%
same,Potency,[1]; tumour line A,0.398 µM (active)
same,Potency,[1]; tumour line B,0.562 µM (active)
same,Potency,[1]; tumour line D,1 µM (active)
same,Potency,[2],2.82 µM (active)
CCOC(=O)/C=C(C)/C=C/C[C@@H](C)CCCC(C)C,"activity, negative = cell killing",[1]; [3],-7.77%
same,"activity, negative = cell killing",[1]; [4],3.89%
same,"activity, negative = cell killing",[1]; [5],-29.3%
same,"activity, negative = cell killing",[1]; [6],-6.42%
same,Potency,[2],inactive
CCN(CC)C(=O)/C(Cl)=C(\C)OP(=O)(OC)OC,"activity, negative = cell killing",[1]; [3],1.79%
same,"activity, negative = cell killing",[1]; [4],-19.8%
same,"activity, negative = cell killing",[1]; [5],-32%
same,"activity, negative = cell killing",[1]; [6],1.99%
same,Potency,[2],inactive
S=C(S)N1CCNCC1,"activity, negative = cell killing",[1]; [3],-3.67%
same,"activity, negative = cell killing",[1]; [4],-4.89%
same,"activity, negative = cell killing",[1]; [5],-30%
same,"activity, negative = cell killing",[1]; [6],-13.9%
same,Potency,[2],inactive
CCC(N)Cc1c[nH]c2ccccc12 (centres undefined),"activity, negative = cell killing",[1]; [3],-19.3%
same,"activity, negative = cell killing",[1]; [4],-10.1%
same,"activity, negative = cell killing",[1]; [6],-22.2%
same,"activity, negative = cell killing",[1]; [7],-20.5%
same,"activity, negative = cell killing",[1]; [8],-20.7%
same,Potency,[1]; tumour line A,31.6 µM (active)
same,Potency,[2],inactive
CC1CCC(C(C)C)C(OC(=O)c2ccccc2N)C1 (centres undefined),"activity, negative = cell killing",[1]; [6],13.8%
same,Potency,[1]; tumour line A,12.6 µM (active)
same,Potency,[1]; tumour line B,35.5 µM (active)
C[N+]1([O-])[C@@H]2CC(OC(=O)[C@H](CO)c3ccccc3)C[C@H]1[C@@H]1O[C@@H]12 (some centres undefined),"activity, negative = cell killing",[1]; [9],3.96%
same,"activity, negative = cell killing",[1]; [10],5.23%
same,"activity, negative = cell killing",[1]; [11],-9%
same,"activity, negative = cell killing",[1]; [3],-10.9%
same,"activity, negative = cell killing",[1]; [4],-17.4%
same,"activity, negative = cell killing",[1]; [6],30.8%
same,Potency,[2],inactive
CCCCCCCCCC(=O)O[C@H]1CC[C@H]2[C@@H]3CCC4=CC(=O)CC[C@]4(C)[C@H]3CC[C@]12C,"activity, negative = cell killing",[1]; [3],-12.8%
same,"activity, negative = cell killing",[1]; [4],-20.9%
same,"activity, negative = cell killing",[1]; [6],-14.9%
same,Potency,[1]; tumour line A,15.8 µM (active)
C[C@]12CC[C@H]3[C@@H](CCC4=C(Cl)C(=O)CC[C@@]43C)[C@@H]1CC[C@@H]2O,"activity, negative = cell killing",[1]; [3],-16.4%
same,"activity, negative = cell killing",[1]; [4],-29.9%
same,Potency,[1]; tumour line A,12.6 µM (active)
CC(C)[C@@]1(NC(=O)[C@@H]2C[C@@H]3c4cccc5[nH]cc(c45)C[C@H]3N(C)C2)O[C@@]2(O)[C@@H]3CCCN3C(=O)[C@H](Cc3ccccc3)N2C1=O,"activity, negative = cell killing",[1]; [6],9.68%
same,Potency,[1]; tumour line A,3.16 µM (active)
